CYP2C9 act – increases human cytochrome P450 2C9 activity. P11712. recombinant CYP2C9, luciferin-H conversion, luminescence; active compounds read high; factor 1 = untreated enzyme, 0 = blocked. activation factor at 5 µM. actives 1.4% (n = 96,000);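 active = activation factor of 2 or more for CYP2C9 at a 5 µM dose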;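 also: 0 = sulfaphenazole-blocked wells and 1 = vehicle-only wells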
CYP2C19 inh – blocks human cytochrome P450 2C19 | CYP2C19 Supersomes, luciferin-H EGE luminescence, 30 min | inhibition, % at 5 µM | actives 21% (n = 96,000) | AID 778;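 active = CYP2C19 inhibition above a set limit at 5 µM in the primary screen, cut at about 50% in these data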;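 also: plate controls were negative control wells for no effect and 2.5 mM tranylcypromine positive control for full effect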
PTK2B oligo ant – antagonists of human Pyk2 oligomerization | actives 0.83% (n = 99,000) | Q293 cells, Pyk2 FERM NanoBiT luminescence; active compounds read low | Q14289 | z-score (the deposit names both 25 µM and 10 µM);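 active = Z-score of -3 or lower, scaled per plate to the spread of control and sample wells; inactive = z-score above -3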;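 also: negative z-score means lost luminescence so less FERM oligomerization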
CYP2C19 act – cytochrome P450 2C19 (human) activation; P33261; recombinant CYP2C19, luciferin-H EGE luminescence; active compounds read high; 0 = fully inhibited enzyme, 1 = untreated enzyme; activation factor at 5 µM; 96,000 tested, under 10 active;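 active = activation factor of at least 2 at 5 µM in the primary screen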;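 also: 0 = wells with 2.5 mM tranylcypromine and 1 = vehicle-only wells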
CYP2C9 inhib – blocks human cytochrome P450 2C9; P11712; CYP2C9 Supersomes, luciferin-H conversion, luminescence; inhibition, % at 5 µM; actives 20% (n = 96,000); AID 777;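 active = blocking of liver enzyme CYP2C9 beyond about 50% at 5 µM, limit read from the data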
* marks the source's active call; other numbers are inactive results; x = no result shown. Rows were chosen to be rich in hits. Some 28% of all compounds tested hit in one or more screens of this group.

SMILES | CYP2C9 act | CYP2C19 inh | PTK2B oligo ant | CYP2C19 act | CYP2C9 inhib
COc1ccc(O)c(-c2cc(-c3cccs3)[nH]n2)c1 | 0.3 | 37 | -1.1 | 0.6 | 74*
CCn1ncc(Br)c1C(=O)Nc1ccc(C(=O)OC(C)C)cc1 | 0.9 | 7 | 1.2 | 0.9 | 8
Cc1cc(C)c2c(N)c(C(=O)N3CCCCCC3)sc2n1 | 1.5 | 51* | 0.12 | 0.5 | -45
CCCC1CCc2c(sc(N)c2C(N)=O)C1 (stereo not drawn) | 0.3 | 68* | -1.4 | 0.3 | 69*
c1coc(C2Nc3cccc4cccc(c34)N2)c1 | 0.5 | 59* | x | 0.4 | 54*
Nc1ncnc2nc(SCc3ccc(Cl)cc3Cl)[nH]c12 | 0.4 | 67* | 0.24 | 0.3 | 59*
COc1ccccc1NC(=O)C(C)NS(=O)(=O)c1ccc(F)cc1 (stereo not drawn) | 3* | 53* | 0.07 | 0.5 | -205
COc1cccc(-n2ccnc2SCC(=O)Nc2nccs2)c1 | 0.5 | 59* | 1.4 | 0.4 | 45
CCOc1ccc(-n2ccnc2SCC(=O)Nc2nnc(CC)s2)cc1 | 0.8 | 27 | 0.75 | 0.7 | 23
Cc1ccc(C(=O)C(C)Oc2cccc(NC(=O)c3ccco3)c2)cc1 (stereo not drawn) | x | x | -0.53 | x | x
Cc1cc2c(c(=O)n1C)C(Cc1ccccc1)C(C#N)=C(N)O2 (stereo not drawn) | 0.7 | 83* | 0.03 | 0.2 | 34
O=C(C1CCN(S(=O)(=O)c2ccc(Cl)cc2)CC1)N1CCOCC1 | 0.9 | 12 | -0.25 | 0.9 | 14
CCOc1cc(C(=O)Nc2ccc3c(c2)OCO3)ccc1OC(F)F | 1.9 | 31 | 0.49 | 0.7 | -88
O=C(CN(Cc1ccccc1F)S(=O)(=O)c1ccc(Cl)cc1)NCCC1=CCCCC1 | 0.8 | 8 | -0.82 | 0.9 | 16
COc1cc(C2NC(=O)NC(C)=C2C(=O)OC2CCCC(C)C2)ccc1O (stereo not drawn) | 0.8 | 9 | 0.56 | 0.9 | 16
Cc1ccc(C(=O)Nn2cnc3scc(-c4cccs4)c3c2=O)c(O)c1 | 0.6 | -10 | -2.3 | 1.1 | 36
CCCc1nn(C)c2c1C(c1ccncc1)C(C#N)=C(N)O2 (stereo not drawn) | 0.3 | 49 | -0.73 | 0.5 | 72*
CC(C)(C)c1csc(NC(=O)Cn2cnc3ccccc3c2=O)n1 | 0.9 | -8 | -1.2 | 1.1 | 12
O=[N+]([O-])c1ccc2nc(-c3ccc(Cl)cc3)n(OCc3ccccc3)c2c1 | 0.8 | 6 | -3.1* | 0.9 | 18
COc1ccc(-c2nnc(SCC(=O)Nc3ncc(C(F)(F)F)cc3Cl)n2CC(C)C)cc1 | x | x | -0.94 | x | x
CCSc1nnc(-c2ccncc2)n1Cc1ccccc1 | 1.2 | 14 | 0.52 | 0.9 | -21
O=C(CSc1nnc(SCC(=O)NCc2ccc3c(c2)OCO3)s1)NCc1ccc2c(c1)OCO2 | 1 | -1 | 0.69 | 1 | 3
COc1cccc(NC2c3ccccc3C(=O)N2Cc2ccco2)c1 (stereo not drawn) | 0.4 | 41 | x | 0.6 | 57*
O=C(CN1CCSCC1)N/N=C/c1ccc(F)c(F)c1 | 1.3 | 8 | -0.62 | 0.9 | -28
CCOC(=O)Nc1cccc(Nc2ccccc2)c1 | 0.2 | 79* | -0.24 | 0.2 | 75*
SMILES | CYP2C9 act | CYP2C19 inh | PTK2B oligo ant | CYP2C19 act | CYP2C9 inhib
O=C(CC1Sc2ccccc2NC1=O)OC(C(=O)NCCc1ccccc1)c1cccnc1 (stereo not drawn) | 0.7 | 55* | -1.1 | 0.4 | 30
COc1ccc(CCNS(=O)(=O)c2ccc3c(c2)n(C)c(=O)c(=O)n3C)cc1OC | 1.1 | 3 | x | 1 | -8
CC(C)c1nc(N2CCN(C(=O)c3ccccc3)CC2)c(C#N)c2c1COC(C)(C)C2 | 0.2 | 72* | -0.77 | 0.3 | 81*
O=C(CCCSc1nnc(-c2cccs2)n1CC1CCCO1)c1ccccc1 (stereo not drawn) | 0.3 | 73* | 1.2 | 0.3 | 69*
COc1ccccc1/C=C/C(=O)NCC(=O)N/N=C/c1cc(Br)ccc1OC | 0.5 | 6 | -0.11 | 0.9 | 53*
S=c1[nH]cc(-c2ccccc2)n1-c1ccccc1 | 0.2 | 79* | -0.62 | 0.2 | 78*
CCOC(=O)N1CCC(NC(=O)CCC(=O)N2CC(C)Oc3ccc(Cl)cc32)CC1 (stereo not drawn) | 0.5 | 41 | -0.02 | 0.6 | 46
O=C1c2ccccc2C(=O)N1CCCCCc1nc(-c2ccccc2)no1 | 0.6 | 6 | 0.55 | 0.9 | 40
CCOc1ccccc1NC(=O)Cn1nnc(-c2ccc(OCC)c(OCC)c2)n1 | 0.2 | 89* | 0.33 | 0.1 | 85*
COCCNC(=O)CSc1nc2cc(OC)c(OC)cc2c(=O)n1Cc1ccco1 | 0.2 | 28 | 0.24 | 0.7 | 83*
CCOc1cc(CNCCO)cc(Br)c1OCc1cccs1 | 1 | 45 | 0.83 | 0.6 | 4
Cn1c(SCC(=O)NCc2ccc3c(c2)OCO3)nc2scc(-c3cccs3)c2c1=O | 0.2 | 23 | -1.1 | 0.8 | 80*
Cc1oc2nc(SCCCC(=O)NCCO)nc(N)c2c1C | 1 | -8 | -0.25 | 1.1 | -4
COc1ccc(-c2nnn(CC(=O)Nc3sc4c(c3C#N)CCCC4)n2)cc1 | 0.5 | 18 | 1.6 | 0.8 | 54*
CC(C)CN1C(=O)c2ccc(C(=O)NCc3ccc4c(c3)OCO4)cc2C1=O | 0.8 | -5 | -0.37 | 1 | 16
COC(=O)c1ccccc1Sc1c(/C=N/OC(=O)c2ccccc2)c(C(F)(F)F)nn1C | 0.1 | 39 | -1.1 | 0.6 | 91*
CCCCc1nc2ccccc2c(=O)n1NC(=O)c1c(O)c2cccc3c2n(c1=O)CCC3 | 0.5 | 8 | x | 0.9 | 53*
O=C(OCn1nnc2ccccc2c1=O)C1CCCCC1 | 0.5 | 72* | 1.3 | 0.3 | 53*
CCCC1CC(C)(C(=O)CSc2n[nH]c(-c3ccccc3)n2)OC1=O (stereo not drawn) | 0.6 | 50 | 0.86 | 0.5 | 42
COc1ccccc1N1CCN(CC(=O)Nc2cccc(F)c2)CC1 | 0.8 | 24 | 0.95 | 0.8 | 18
O=C(NCCN1CCN(c2ccccc2)CC1)c1cccn2c(=O)c3cc(Cl)ccc3nc12 | 0.4 | 39 | 0.63 | 0.6 | 64*
CCOc1cc(/C=C2\SC(=S)N(Nc3ccccc3)C2=O)ccc1O | 1 | 1 | -3.6* | 1 | 3
O=C(Nc1nc(-c2ccccc2)cs1)C1CCCO1 (stereo not drawn) | 0.5 | 62* | -0.17 | 0.4 | 54*
COc1cccc(-n2nnnc2SCC(=O)NC2CCCC2)c1 | 2* | 44 | 0.1 | 0.6 | -98
CCOc1cc2[nH]c(=S)n(CCOC)c(=O)c2cc1OCC | 0.9 | -10 | -0.76 | 1.1 | 13
Cc1ccc(S(=O)(=O)N2CCC(C(=O)N3CCC[C@H]3C(=O)NCc3ccco3)CC2)cc1 | 1.1 | 1 | 1.8 | 1 | -5
CCc1noc(C)c1C(=O)Nc1nc(-c2ccc(Cl)cc2Cl)c(C)s1 | 0.5 | 10 | 1.5 | 0.9 | 49
O=C(COC(=O)CCc1nc2ccccc2s1)Nc1cccc(S(=O)(=O)N2CCOCC2)c1 | 2.1* | 16 | 2 | 0.8 | -111
Nc1c(C(=O)NCc2ccco2)nnn1CC(=O)Nc1ccccc1 | 0.8 | 3 | -0.2 | 1 | 18

Screening results deposited in PubChem by Sanford-Burnham Center for Chemical Genomics.
